The record followed here is PubChem BioAssay (NCATS).

Test [1] deals with Glutathione peroxidase 1 (Homo sapiens) (UniProt P07203). In words: Primary qHTS Assay for Inhibitors of Recombinant Selenoprotein Glutathione Peroxidase 1 (GPX1) (AID 1845191). Further: nearly all actives have a fitted effect of over 65% in size. On activity, negative = inhibition: on the % scale 0 is the no-effect control and ±100 the full control effect. In a few lines: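 NADPH consumption tracked by fluorescence at 340/450 nm between t=0 and t=15 min, room temperature. Final mix: 10 nM GPX1, 100 nM glutathione reductase, 1 mM GSH, 0.5 mM NADPH, 0.5 mM cumene hydroperoxide, 0.01% BSA; 30 min compound–enzyme preincubation.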
Sequence of Glutathione peroxidase 1 (Homo sapiens) (P07203 whole entry, looked up): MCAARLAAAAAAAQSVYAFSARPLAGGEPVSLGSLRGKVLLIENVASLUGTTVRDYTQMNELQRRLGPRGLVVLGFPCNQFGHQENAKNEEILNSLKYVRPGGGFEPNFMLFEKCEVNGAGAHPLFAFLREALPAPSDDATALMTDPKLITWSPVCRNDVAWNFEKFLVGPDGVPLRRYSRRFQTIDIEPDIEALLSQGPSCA
In general terms: Quantitative high-throughput screening tests each substance at several concentrations.

Test [2] has as its target Phospholipid hydroperoxide glutathione peroxidase GPX4 (Homo sapiens) (UniProt P36969). Kind of test: Primary qHTS Assay for Inhibitors of Recombinant Selenoprotein Glutathione Peroxidase 4 (GPX4) (AID 1845192). Further: nearly all actives have a fitted effect of over 65% in size. On activity change, negative = inhibition: series mostly up to about 50 µM; on the % scale 0 is the no-effect control and ±100 the full control effect. A digest of the protocol:
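NADPH consumption followed by fluorescence at 340/450 nm, t=0 and after 15 min at room temperature. Reaction started with cumene hydroperoxide (0.5 mM final) after 30 min compound–GPX4 preincubation; final 200 nM GPX4, 100 nM GR, 1 mM GSH, 0.5 mM NADPH.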

Test [3] is described as follows: Primary fluorescence-based thiol-reactive (MSTI) qHTS assay for identification of artifact compounds. (AID 1845221). Further: nearly all actives have a fitted effect of over 65% in size. Further: potency means the concentration at half of the fitted maximal effect.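 On activity change, negative = thiol reactive: series mostly up to about 54 µM; thiol-reactive compounds lower the probe fluorescence signal.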 A digest of the protocol: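 One-hour, room-temperature, dark incubation of compound with 4 uM MSTI in PBS (pH 7.4, 2% DMSO) precedes a fluorescence read at 525 nm excitation, 598 nm emission; Hill-equation fitting yields concentration-response values.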

Test [4] relates to Nanoluciferase (engineered Oplophorus gracilirostris luciferase). Kind of test: Primary Nanoluciferase (NLuc) qHTS assay for identification of artifact compounds. (AID 1845222).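 Further: NLuc secreted into diluted conditioned medium of S16 cells; series mostly up to about 54 µM; 0% = DMSO and -100% = no enzyme.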 In a few lines:
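NLuc from S16 cell medium (1:55) plus test compounds, 15 min, room temperature. Luminescence after Nano-Glo (1:100) addition, 5 min.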

Test [5] is described as follows: Primary redox qHTS assay for identification of artifact compounds. (AID 1845223).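 Further: 0% = DMSO and 100% = reference compound.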 In a few lines: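 Redox-cycling detection via DTT (250 uM final) oxidation coupled to Amplex Red (25 uM)/HRP (250 mU/mL) in HBSS. 15 min preincubation plus 30 min after DTT, room temperature. Ex/Em 525/598 nm; 4-parameter Hill fit against DMSO and 10 uM DA3003.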

Unmarked numbers belong to inactive results. Inconclusive results are not listed. Activity calls are given as the source filed them. The call rests on the fitted dose curve; in most records, active means well fitted curve in the direction sought with a large enough effect; inconclusive means small, poorly fitted or top-dose-only effect, or another doubt; inactive means no such curve, though single readings can be large; an effect the other way counts as inactive or inconclusive.

Sequence of Phospholipid hydroperoxide glutathione peroxidase GPX4 (Homo sapiens) (P36969 whole entry, looked up): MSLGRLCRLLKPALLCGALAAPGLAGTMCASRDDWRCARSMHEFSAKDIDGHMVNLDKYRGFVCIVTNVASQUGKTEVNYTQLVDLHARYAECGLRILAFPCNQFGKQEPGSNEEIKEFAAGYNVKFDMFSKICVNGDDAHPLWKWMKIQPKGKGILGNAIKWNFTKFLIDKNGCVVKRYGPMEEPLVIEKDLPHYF

Turning to `O=C(O)c1cccc(-c2ccc(-c3cn(C(=O)N4CCCCC4Cc4ccccc4)nn3)cc2)c1` (centres undefined), the Potency result in test [1], in test [2], in test [3], in test [4] and in test [5] was “inactive” in each case.
Turning to `CCc1ccc(-c2nc(CSCC(=O)NCCc3ccccc3)c(C)o2)cc1`, the Potency result in test [1], in test [2], in test [3], in test [4] and in test [5] was “inactive” in each case.
`CC1CCC(=O)CC(SCC(O)C(=O)O)CCC(=O)O1` (centres undefined): the Potency entry in test [1], in test [2], in test [3], in test [4] and in test [5] was “inactive” in each case.
Turning to `COc1ccc([C@H]2OC[C@H]3O[C@@H](O[C@H]4[C@@H]2NC[C@@H]4O)[C@H](O)[C@H]3O)cc1`, the Potency entry in test [1], in test [2], in test [3], in test [4] and in test [5] was “inactive” in each case.
For `Cc1cc(C(=O)Nc2cc(Nc3ccc4c(/C=C/c5ccccn5)n[nH]c4c3)ccc2F)n(C)n1`, the Potency entry in test [1], in test [2], in test [4] and in test [5] was “inactive” throughout. In addition, the Potency in test [3] is 11.9 µM (active).
Consider `CCCCC1CCN(CCCN2C(=O)CCc3ccccc32)CC1`, for which the Potency entry in test [1], in test [2], in test [3], in test [4] and in test [5] was “inactive” throughout.
For the molecule `CN(C)Cc1ccc(-c2cnn3c(-c4cccc(NC(=O)c5cccc(C(F)(F)F)c5)c4)ccnc23)cc1`, the Potency result in test [1], in test [2], in test [3], in test [4] and in test [5] was “inactive” each time.
Regarding `CC(=O)OC1CCC2(C)C(CCC3(C)C2CC=C2C4C(C)C(C)CCC4(C)CCC23C)C1(C)C(=O)O` (centres undefined), the Potency entry in test [1], in test [2], in test [3], in test [4] and in test [5] was “inactive” throughout.
Turning to `Nc1ncnc2c1nc(Cl)n2C1OC2COP(=O)(O)OC2C1O` (centres undefined), the Potency result in test [1], in test [2], in test [3], in test [4] and in test [5] was “inactive” in each case.
On to `CCC(C)(OC(C)=O)C(=O)O[C@H]1[C@H](OC(C)=O)[C@]2(CO)[C@H](O)[C@H](O)[C@]3(C)C(=CCC4[C@@]5(C)CC[C@H](O[C@@H]6O[C@H](C(=O)O)[C@@H](O)[C@H](O[C@@H]7OC[C@H](O)[C@H](O[C@@H]8OC[C@H](O)[C@H](O)[C@H]8O)[C@H]7O)[C@H]6O[C@@H]6O[C@H](CO)[C@@H](O)[C@H](O)[C@H]6O)C(C)(C)C5CC[C@]43C)[C@@H]2CC1(C)C` (some centres undefined), for which the figures for the activity, negative = inhibition in test [1] and in test [4] were -12.6% [at 9.52 µM] and -1.71% [at 11.6 µM], respectively. In test [2], the activity change, negative = inhibition is -15.3% [at 9.73 µM]. The activity change, negative = thiol reactive in test [3] was 202% [at 11.5 µM]. The redox activity (% of DA3003) in test [5] is 22% [at 11.5 µM].
Take `OC(CC1c2ccccc2-c2cncn21)C1CCCCC1` (centres undefined): the Potency result in test [1], in test [2], in test [3], in test [4] and in test [5] was “inactive” throughout.
Consider `O=C(c1ccccn1)N(Cc1cccs1)C1(C(=O)NC2CCCCC2)CCCCC1`, for which the Potency result in test [1], in test [2], in test [3], in test [4] and in test [5] was “inactive” in each case.
On to `NCC1CCN(c2nccc(-c3ccc4ccccc4c3)n2)CC1`, for which the Potency entry in test [1], in test [2], in test [3], in test [4] and in test [5] was “inactive” in each case.
On to `CCOC(=O)c1csc(Nc2ccc(Cl)cc2)n1`, for which the Potency entry in test [1], in test [2], in test [3], in test [4] and in test [5] was “inactive” in each case.
On to `CC(C)(C)c1ccc(C(=O)Nc2cn3cc(-n4ccnc4)ccc3n2)cc1`, for which the Potency result in test [1], in test [2], in test [3], in test [4] and in test [5] was “inactive” throughout.
For `C=C1C(=O)OC2/C=C(\C)CC/C=C(\C)CC(OC(C)=O)C12` (centres undefined), the Potency entry in test [1], in test [2], in test [3], in test [4] and in test [5] was “inactive” each time.
Turning to `C/C=C(\C)C(=O)O[C@H]1C=CC(=O)O[C@H]1/C=C/[C@@H](O)[C@H](C)O`, the Potency result in test [1], in test [2], in test [3], in test [4] and in test [5] was “inactive” throughout.
As to `C/C=C/C=C/C=C/C(=O)O[C@@H]1C=C(CO)C(O)(C(=O)OC)[C@@]2(C)CCCC(C)(C)C12` (some centres undefined), the Potency entry in test [1], in test [2], in test [3], in test [4] and in test [5] was “inactive” throughout.
On to `CNc1nc(Nc2ccc(C(=O)N3CCOCC3)cc2OC)nc2[nH]cc(Cl)c12`, for which the Potency entry in test [1], in test [2], in test [4] and in test [5] was “inactive” throughout. In test [3], the Potency is 1.68 µM (active).
`O=C(NCCCNC(=O)c1ccc[nH]c1=O)c1cc(-c2ccccc2)on1`: the Potency result in test [1], in test [2], in test [3] and in test [5] was “inactive” throughout.
`COc1ccc(-c2cnc3c(-c4cccc5ncccc45)cnn3c2)cc1`: the Potency result in test [1], in test [2], in test [3], in test [4] and in test [5] was “inactive” each time.
For `COc1ccccc1C(=O)Nc1cccc(NC(=O)c2cccc(C)c2)c1`, the Potency entry in test [1], in test [2], in test [3], in test [4] and in test [5] was “inactive” throughout.
